# Laboratory results as given in PubChem BioAssay (NCATS).
# Results filed as inconclusive are left out. Where a call stands in place of a potency, no number is given. The source made the active and inactive calls. Unless noted, calls follow the shape of the dose curve; as a rule, active = well fitted curve in the direction sought with a large enough effect; inconclusive = small, poorly fitted or top-dose-only effect, or another doubt; inactive = no such curve, though single readings can be large; an effect the other way counts as inactive or inconclusive.
# Key:
# [1] = target: Cytochrome P450 3A4 (Homo sapiens) (UniProt P08684); test: qHTS Assay for Inhibitors and Substrates of Cytochrome P450 3A4 (AID 884); also: nearly all actives have a fitted effect of over 50% in size; also: potency is read from the fitted curve at half-maximal effect
# Sequence of Cytochrome P450 3A4 (Homo sapiens) (P08684 whole entry, looked up): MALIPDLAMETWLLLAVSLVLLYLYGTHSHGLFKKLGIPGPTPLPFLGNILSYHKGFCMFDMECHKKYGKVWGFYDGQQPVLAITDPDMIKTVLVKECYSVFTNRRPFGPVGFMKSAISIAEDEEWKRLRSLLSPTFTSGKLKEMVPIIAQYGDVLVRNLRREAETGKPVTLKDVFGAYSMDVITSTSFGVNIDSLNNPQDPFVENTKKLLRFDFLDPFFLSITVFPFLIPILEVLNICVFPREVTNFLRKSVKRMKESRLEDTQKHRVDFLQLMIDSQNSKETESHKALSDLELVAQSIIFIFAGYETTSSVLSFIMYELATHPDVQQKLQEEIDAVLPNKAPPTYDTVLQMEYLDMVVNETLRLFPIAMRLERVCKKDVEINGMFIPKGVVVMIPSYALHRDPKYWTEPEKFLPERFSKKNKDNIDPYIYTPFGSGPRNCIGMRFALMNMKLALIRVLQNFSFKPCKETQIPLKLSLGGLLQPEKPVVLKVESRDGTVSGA
# Outline: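 20 nM human CYP3A4 with 25 uM Luciferin-PPXE (at KM) in 200 mM KPO4, preincubated 10 min with compound; NADPH regeneration started a 60 min RT reaction. Luciferin detected by luminescence, normalized to 57 uM ketoconazole as full inhibition.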
# [2] = target: Cytochrome P450 3A4 (Homo sapiens) (UniProt P08684); test: qHTS Assay for Activators of Cytochrome P450 3A4 (AID 885); also: nearly all actives have a fitted effect of over 65% in size
# Outline: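 20nM CYP3A4 + 25uM Luciferin-PPXE (=KM), 200mM KPO4; cpd 10 min RT; NADPH regen, 60 min RT; stop w/ detection buffer, 20 min; luminescence. Normalized to 57 uM ketoconazole.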
# [3] = target: Mitogen-activated protein kinase 10 (Mus musculus) (UniProt Q61831); test: JNK3 AlphaScreen Assay (AID 530; active = well fitted curve in either direction with a large enough effect, not every such curve was filed as active;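 also: kinase came from lysate of stimulated human HepG2 cells; signal reports phosphorylation of biotinylated GST-cJun 1-79 at Ser73 with 10 µM ATP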)
# Outline: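 JNK3 came from HepG2 lysates pre-activated with IL-1beta and TNF-alpha and phosphorylated biotinylated GST-cJun (1-79) at 10 uM ATP, pH 7.6, room temperature. Compounds were titrated. AlphaScreen signal used anti-phospho-cJun (Ser73) antibody.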
# [4] = target: Calcium and integrin-binding protein 1 (Homo sapiens) (UniProt Q99828); test: Primary qHTS for Identification of Calcium Integrin Binding Protein 1 (CIB1) Competitor (AID 1508620);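 also: GST tagged CIB1 binding a fluorescein labelled alphaIIb integrin peptide tracer; top concentration of the series differs between compounds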
# Sequence of Calcium and integrin-binding protein 1 (Homo sapiens) (Q99828 whole entry, looked up): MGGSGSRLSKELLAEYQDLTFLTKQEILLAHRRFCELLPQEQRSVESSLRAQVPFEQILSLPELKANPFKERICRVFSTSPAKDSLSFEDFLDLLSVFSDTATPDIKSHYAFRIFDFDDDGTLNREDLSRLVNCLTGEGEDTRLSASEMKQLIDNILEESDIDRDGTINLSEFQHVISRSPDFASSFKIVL
# Outline: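 Fluorescence polarization competition: CIB1-GST (1 uM final) preincubated with compound 15 min at room temperature, then FITC-labeled alphaIIb peptide (100 nM final) added for another 15 min. Polarization read at Ex 480/Em 540.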
# [5] = qHTS profiling for inhibitors of Plasmodium falciparum (3D7) proliferation (AID 743322);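 also: infected erythrocytes exposed to compound for 72 h before lysis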; settings: P. falciparum 3D7 proliferation; at 28.7 µM (top of the series)
# Outline: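 Erythrocytes infected with P. falciparum (0.3% parasitemia, 2.5% hematocrit) incubated with compounds 72 h at 37 C, 5% CO2. Lysis with saponin/Triton buffer containing SYBR Green I, overnight at room temperature in the dark; DNA fluorescence (485/535 nm) normalised to 0.29 uM artemisinin and DMSO.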
# [6] = qHTS profiling for inhibitors of Plasmodium falciparum (DD2) proliferation (AID 743323; call rule not given here); settings: lower = more inhibition; at 28.7 µM (top of the series)
# Outline: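 SYBR Green fluorescence (ex 485, em 535 nm) of lysed cultures gives parasite DNA content; wells normalized to artemisinin (0.29 uM) and DMSO controls. Infected red cells: 0.3% parasitemia, 2.5% hematocrit, 72 h, 37 C.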
# [7] = target: Ubiquitin carboxyl-terminal hydrolase 1 (Homo sapiens) (UniProt O94782); test: Inhibitors of USP1/UAF1: Pilot qHTS (AID 504865); also: nearly all actives have a fitted effect of over 35% in size; also: potency is read from the fitted curve at half-maximal effect;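 as to activity change, negative = inhibition: rhodamine fluorescence freed from ubiquitin-rhodamine substrate followed over time; top concentration of the series differs between compounds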
# Sequence of Ubiquitin carboxyl-terminal hydrolase 1 (Homo sapiens) (O94782 whole entry, looked up): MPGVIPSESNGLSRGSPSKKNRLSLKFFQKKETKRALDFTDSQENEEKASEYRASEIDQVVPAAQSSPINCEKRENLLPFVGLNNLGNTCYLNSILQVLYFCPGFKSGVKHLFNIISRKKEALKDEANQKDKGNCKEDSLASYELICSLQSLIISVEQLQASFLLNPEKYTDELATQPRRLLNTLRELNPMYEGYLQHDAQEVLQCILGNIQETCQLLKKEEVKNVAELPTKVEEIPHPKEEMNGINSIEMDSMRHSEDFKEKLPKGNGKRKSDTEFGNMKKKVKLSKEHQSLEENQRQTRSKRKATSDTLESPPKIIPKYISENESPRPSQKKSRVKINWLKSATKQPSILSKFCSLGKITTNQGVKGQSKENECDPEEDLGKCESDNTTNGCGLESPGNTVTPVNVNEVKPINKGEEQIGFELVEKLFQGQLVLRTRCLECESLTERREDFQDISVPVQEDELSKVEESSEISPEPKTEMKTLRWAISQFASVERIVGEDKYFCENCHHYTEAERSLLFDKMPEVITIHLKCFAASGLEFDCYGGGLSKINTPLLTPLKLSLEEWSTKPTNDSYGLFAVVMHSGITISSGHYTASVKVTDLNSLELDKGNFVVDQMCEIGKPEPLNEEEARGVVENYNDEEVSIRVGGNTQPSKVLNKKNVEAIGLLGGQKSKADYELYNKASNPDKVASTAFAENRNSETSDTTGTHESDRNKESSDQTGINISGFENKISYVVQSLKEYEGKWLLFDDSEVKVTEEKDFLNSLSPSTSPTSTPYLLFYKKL
# Outline: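 USP1/UAF1 complex at 1 nM preincubated 15 min at room temperature with compound, then Ub-Rho substrate added at 150 nM final. Fluorescence (480/540 nm) read kinetically in 50 mM HEPES pH 7.8, 0.5 mM EDTA, 1 mM TCEP, 0.1 mg/ml BSA, 0.01% Tween-20.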
# [8] = Confirmation and Secondary Assay for Modulators of Hemoglobin Beta Chain Splicing at IVS2 654 locus (AID 910);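 also: per-well total GFP intensity by laser scanning cytometry after 2-day treatment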
# Outline: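 HeLa cells stably carrying EGFP interrupted by mutant beta-globin IVS2-654 intron (CMV-driven) were treated with compound for 2 days at 37C; corrected splicing was scored as total peak GFP intensity per well (488 nm excitation, 500-520 nm emission).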
# [9] = Confirmation and Secondary Assay for Modulators of Hemoglobin Beta Chain Splicing at IVS2 705 locus (AID 930);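 also: HeLa cells stably expressing the EGFP-705 splicing reporter; GFP fluorescence per well restored by corrected splicing of the IVS2-705 intron in EGFP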
# Outline: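 Secondary splice-site specificity test uses HeLa expressing CMV-driven EGFP interrupted by IVS2-705; cells were treated 2 days at 37C with 500 nM antisense PNA as positive control.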
# [10] = Primary qHTS for small molecule stabilizers of the endoplasmic reticulum resident proteome: Secreted ER Calcium Modulated Protein (SERCaMP) assay (AID 1508630)
# Outline: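 GLuc-SERCaMP-expressing SH-SY5Y cells, pretreated 16 h with compound, are challenged with thapsigargin to empty ER calcium stores; after 4 h, coelenterazine is added directly to the medium and luminescence is imaged.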
# [11] = target: Rap guanine nucleotide exchange factor 3 (Homo sapiens) (UniProt O95398); test: Confirmatory qHTS for antagonist of cAMP-regulated guanine nucleotide exchange factor 3 (EPAC1) (AID 1645880); also: nearly all actives have a fitted effect of over 55% in size
# Sequence of Rap guanine nucleotide exchange factor 3 (Homo sapiens) (O95398 whole entry, looked up): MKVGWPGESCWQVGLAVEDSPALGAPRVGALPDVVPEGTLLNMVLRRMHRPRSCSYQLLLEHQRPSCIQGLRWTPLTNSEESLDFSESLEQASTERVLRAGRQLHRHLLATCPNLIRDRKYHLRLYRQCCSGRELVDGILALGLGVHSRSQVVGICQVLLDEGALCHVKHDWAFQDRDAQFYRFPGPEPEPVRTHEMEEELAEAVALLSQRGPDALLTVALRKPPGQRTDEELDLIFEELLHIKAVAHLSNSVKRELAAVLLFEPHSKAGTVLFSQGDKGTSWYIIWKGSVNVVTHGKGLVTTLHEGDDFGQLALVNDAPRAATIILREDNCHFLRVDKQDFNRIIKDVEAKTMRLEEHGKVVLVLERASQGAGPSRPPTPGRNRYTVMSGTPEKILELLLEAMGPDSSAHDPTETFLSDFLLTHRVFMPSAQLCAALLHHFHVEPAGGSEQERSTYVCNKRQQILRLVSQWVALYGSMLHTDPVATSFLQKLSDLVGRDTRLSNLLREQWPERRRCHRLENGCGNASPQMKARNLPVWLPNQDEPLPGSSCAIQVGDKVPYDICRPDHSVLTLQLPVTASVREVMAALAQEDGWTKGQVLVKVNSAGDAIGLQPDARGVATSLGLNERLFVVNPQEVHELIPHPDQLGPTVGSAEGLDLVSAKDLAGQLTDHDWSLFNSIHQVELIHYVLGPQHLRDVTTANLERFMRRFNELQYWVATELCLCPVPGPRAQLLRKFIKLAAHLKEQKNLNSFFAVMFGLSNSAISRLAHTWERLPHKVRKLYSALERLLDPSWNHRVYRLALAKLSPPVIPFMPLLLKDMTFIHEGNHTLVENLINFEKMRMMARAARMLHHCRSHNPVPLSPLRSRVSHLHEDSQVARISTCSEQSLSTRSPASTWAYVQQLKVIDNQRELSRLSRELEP
# Outline: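 Nucleotide exchange uses 100 nM EPAC1, 250 nM RAP1B-BODIPY-GDP and 50 uM GDP, with compounds in a concentration-titration series. After 5 min at room temperature, fluorescence (480 nm ex/540 nm em) is read every 5 min for 30 min. Data are normalized to control ATA and DMSO.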
# [12] = target: Rap guanine nucleotide exchange factor 4 (Homo sapiens) (UniProt Q8WZA2); test: Confirmatory qHTS for antagonist of cAMP-regulated guanine nucleotide exchange factor 4 (EPAC2) (AID 1645885); also: nearly all actives have a fitted effect of over 25% in size
# Sequence of Rap guanine nucleotide exchange factor 4 (Homo sapiens) (Q8WZA2 whole entry, looked up): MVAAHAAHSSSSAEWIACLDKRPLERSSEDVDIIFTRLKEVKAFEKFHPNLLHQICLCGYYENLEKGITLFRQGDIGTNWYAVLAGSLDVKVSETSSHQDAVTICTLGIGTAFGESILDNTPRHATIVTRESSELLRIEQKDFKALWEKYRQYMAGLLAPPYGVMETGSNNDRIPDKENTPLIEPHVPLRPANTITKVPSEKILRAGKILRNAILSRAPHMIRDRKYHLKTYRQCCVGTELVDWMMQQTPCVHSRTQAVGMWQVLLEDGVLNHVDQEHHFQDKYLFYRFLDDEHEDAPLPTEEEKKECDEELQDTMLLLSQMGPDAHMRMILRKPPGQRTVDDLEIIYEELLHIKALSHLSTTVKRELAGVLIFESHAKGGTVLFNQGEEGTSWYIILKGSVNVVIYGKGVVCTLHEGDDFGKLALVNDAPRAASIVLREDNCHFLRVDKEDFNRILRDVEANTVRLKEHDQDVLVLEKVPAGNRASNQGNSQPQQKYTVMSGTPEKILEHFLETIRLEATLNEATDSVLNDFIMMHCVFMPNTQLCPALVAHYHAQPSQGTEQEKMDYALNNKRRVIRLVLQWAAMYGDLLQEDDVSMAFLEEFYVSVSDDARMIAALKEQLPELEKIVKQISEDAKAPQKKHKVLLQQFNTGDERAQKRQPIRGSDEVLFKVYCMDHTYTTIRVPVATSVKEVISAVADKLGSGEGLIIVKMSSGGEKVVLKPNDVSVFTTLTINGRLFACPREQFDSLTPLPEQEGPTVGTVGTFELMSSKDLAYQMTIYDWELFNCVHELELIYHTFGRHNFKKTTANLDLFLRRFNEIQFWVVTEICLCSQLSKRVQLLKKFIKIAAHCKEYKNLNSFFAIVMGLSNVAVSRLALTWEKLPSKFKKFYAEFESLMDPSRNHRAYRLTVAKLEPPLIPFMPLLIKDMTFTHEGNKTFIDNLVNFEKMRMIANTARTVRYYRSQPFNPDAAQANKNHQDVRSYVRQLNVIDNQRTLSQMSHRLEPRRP
# [13] = target: Rap guanine nucleotide exchange factor 3 (Homo sapiens) (UniProt O95398); test: Counterscreen qHTS for antagonist of cAMP-regulated guanine nucleotide exchange factor 3 (EPAC1) (AID 1645888);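 also: fluorescence loss as bound BODIPY-GDP is released from Rap1B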
# Outline: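 Measured: fluorescence of BODIPY-GDP bound to Rap1B, which falls as exchange proceeds. Conditions include 50 uM competing GDP, 5 and 30 min reads, and a later cAMP challenge for antagonist detection.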
# [14] = target: Cytochrome P450 1A2 (Homo sapiens) (UniProt P05177); test: p450-cyp1a2 (AID 410; calls by dose curve; also: potency is read from the fitted curve at half-maximal effect)
# Sequence of Cytochrome P450 1A2 (Homo sapiens) (P05177 whole entry, looked up): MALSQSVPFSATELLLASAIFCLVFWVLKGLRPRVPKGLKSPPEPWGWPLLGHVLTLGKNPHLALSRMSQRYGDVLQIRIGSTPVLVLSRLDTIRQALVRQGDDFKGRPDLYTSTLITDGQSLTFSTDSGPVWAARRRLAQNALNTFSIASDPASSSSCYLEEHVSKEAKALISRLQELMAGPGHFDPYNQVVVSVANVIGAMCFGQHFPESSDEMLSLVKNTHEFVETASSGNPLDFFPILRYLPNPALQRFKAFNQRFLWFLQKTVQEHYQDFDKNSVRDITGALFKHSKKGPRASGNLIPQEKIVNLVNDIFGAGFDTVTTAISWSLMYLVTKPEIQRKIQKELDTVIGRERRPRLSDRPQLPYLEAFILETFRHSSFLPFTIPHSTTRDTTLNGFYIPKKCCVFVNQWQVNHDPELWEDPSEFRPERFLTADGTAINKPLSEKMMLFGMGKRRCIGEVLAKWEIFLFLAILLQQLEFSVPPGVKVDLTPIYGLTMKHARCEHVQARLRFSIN
# Outline: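 Human CYP1A2 (20nM) demethylated Luciferin-ME at its Km (100uM) in 100mM KPO4. After 10 min compound preincubation, NADPH regeneration ran the reaction 60 min at room temperature. Luciferin was read by luminescence, normalized to 57 uM furafylline.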
# [15] = target: Cytochrome P450 2D6 (Homo sapiens) (UniProt P10635); test: Cytochrome P450 family 2 subfamily D member 6 (CYP2D6) small molecule antagonists: luciferase biochemical (cell-free) qHTS assay (AID 1645840; active = well fitted curve in the direction sought with a large enough effect in the repeat runs; an effect the other way counts as inactive or inconclusive; also: potency is read from the fitted curve at half-maximal effect; nearly all actives have a fitted effect of over 55% in size)
# Sequence of Cytochrome P450 2D6 (Homo sapiens) (P10635 whole entry, looked up): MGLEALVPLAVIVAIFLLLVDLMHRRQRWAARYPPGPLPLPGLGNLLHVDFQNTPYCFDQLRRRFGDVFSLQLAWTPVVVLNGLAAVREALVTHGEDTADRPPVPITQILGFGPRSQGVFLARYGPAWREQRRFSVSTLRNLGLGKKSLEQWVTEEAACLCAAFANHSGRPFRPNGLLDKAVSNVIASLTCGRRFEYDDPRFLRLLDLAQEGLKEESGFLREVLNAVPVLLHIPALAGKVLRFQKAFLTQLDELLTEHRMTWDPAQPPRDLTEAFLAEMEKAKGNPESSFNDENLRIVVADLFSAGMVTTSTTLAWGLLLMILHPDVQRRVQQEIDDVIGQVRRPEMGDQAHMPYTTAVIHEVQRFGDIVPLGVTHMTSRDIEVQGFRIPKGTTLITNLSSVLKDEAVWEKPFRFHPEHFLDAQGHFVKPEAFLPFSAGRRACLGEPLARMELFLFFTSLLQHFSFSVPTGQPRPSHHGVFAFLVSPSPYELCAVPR
# Outline: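 P450-Glo luminescent screen: recombinant CYP2D6 enzyme–proluciferin substrate mix preincubated with compound 10 min at room temperature, then NADPH regeneration added for 1 h at room temperature. Detection reagent added for 20 min; luciferin light read as relative luminescence units.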
# [16] = target: Cytochrome P450 2C9 (Homo sapiens) (UniProt P11712); test: Cytochrome P450 family 2 subfamily C member 9 (CYP2C9) small molecule antagonists: luciferase biochemical (cell-free) qHTS assay (AID 1645842; active = well fitted curve in the direction sought with a large enough effect in the repeat runs; an effect the other way counts as inactive or inconclusive; also: potency is read from the fitted curve at half-maximal effect; nearly all actives have a fitted effect of over 55% in size)
# Sequence of Cytochrome P450 2C9 (Homo sapiens) (P11712 whole entry, looked up): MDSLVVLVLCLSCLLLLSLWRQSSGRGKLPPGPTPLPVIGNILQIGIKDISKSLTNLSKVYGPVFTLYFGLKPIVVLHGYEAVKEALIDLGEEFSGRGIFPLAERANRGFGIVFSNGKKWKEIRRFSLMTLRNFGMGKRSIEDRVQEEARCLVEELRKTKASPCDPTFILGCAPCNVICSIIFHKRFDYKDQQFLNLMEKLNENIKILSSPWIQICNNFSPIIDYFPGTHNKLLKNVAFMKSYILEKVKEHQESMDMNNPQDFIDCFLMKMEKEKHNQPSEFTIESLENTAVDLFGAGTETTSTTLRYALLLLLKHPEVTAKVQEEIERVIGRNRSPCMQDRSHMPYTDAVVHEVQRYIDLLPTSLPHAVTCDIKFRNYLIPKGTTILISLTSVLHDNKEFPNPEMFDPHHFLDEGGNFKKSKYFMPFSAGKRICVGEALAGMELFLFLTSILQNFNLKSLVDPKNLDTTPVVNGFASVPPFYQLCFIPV
# Outline: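 Luminescence, after 20 min with luciferin detection reagent, reflected CYP2C9 turnover during a 1 h NADPH-driven reaction at 37C. Enzyme-substrate mix contained 0.4% bovine serum albumin and was preincubated with compound 10 min at room temperature.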
# [17] = tested on: Zika virus NS2B-NS3 protease (unlinked complex); test: Primary screen GU Rhodamine qHTS for Zika virus inhibitors: Unlinked NS2B-NS3 protease assay (AID 1347159); also: nearly all actives have a fitted effect of over 60% in size; also: potency is read from the fitted curve at half-maximal effect
# Outline: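 Noncovalent NS2B hydrophilic domain–NS3 protease domain complex (25 nM) preincubated 15 min at room temperature with compounds (up to 114 microM) in 10 mM Tris-HCl pH 8.0, 0.01% Tween 20; 1.5 microM Rhodamine110 substrate added, fluorescence change over 15 min fitted to Hill equation.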
# [18] = target: Phospholipid hydroperoxide glutathione peroxidase GPX4 (Homo sapiens) (UniProt P36969); test: Primary qHTS Assay for Inhibitors of Recombinant Selenoprotein Glutathione Peroxidase 4 (GPX4) (AID 1845192); settings: outcome: dose series up to 50 µM unless noted; also: nearly all actives have a fitted effect of over 65% in size
# Outline: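 GR-coupled readout: 100 nM GR, 1 mM GSH, 0.5 mM NADPH; NADPH fluorescence (ex 340/em 450 nm) read at t=0 and after 15 min RT. GPX4 200 nM, preincubated 30 min with compound; substrate 0.5 mM CHP.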
# [19] = target: Luciferin 4-monooxygenase (Photinus pyralis) (UniProt P08659); test: Primary firefly luciferase (FLuc) qHTS assay for identification of artifact compounds. (AID 1845220); also: nearly all actives have a fitted effect of over 60% in size
# Outline: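 Reaction readout was CCD-imaged luminescence, taken 5 min after adding 10 nM purified firefly enzyme to compound-treated wells holding 10 uM luciferin and ATP in pH 7.6 buffer.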
# [20] = Primary fluorescence-based thiol-reactive (MSTI) qHTS assay for identification of artifact compounds. (AID 1845221);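 also: thiol-reactive compounds lower the probe fluorescence signal; nearly all actives have a fitted effect of over 65% in size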
# Outline: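 Compounds were incubated 1 h at room temperature in the dark with the MSTI probe (4 uM) in PBS pH 7.4, 2% DMSO. Signals were normalized between Acetyl-MSTI and MSTI.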
structure (smiles),measurement,setting,value
CCCCCS(=O)(=O)CCCCCCCCCCn1c(-c2ccc(O)cc2)c(C)c2cc(O)ccc21,Potency,[1],0.631 µM (active)
same,Potency,[2],inactive
COc1ccccc1CC(=N)N1C[C@@H]2C(=O)CCC(c3ccccc3)(c3ccccc3)[C@@H]2C1,Potency,[3],inactive
same,Potency,[1],3.16 µM (active)
same,Potency,[2],inactive
COc1ccc2c(c1)Oc1nc(-c3ccc(C)s3)nc(SCC(=O)Nc3cccc(C(=O)O)c3)c1C2,outcome,[4],inactive
COc1ccc2cccc(N3CCN(CCNC(=O)c4ccc(F)cc4)CC3)c2c1,Potency,[3],inactive
CC(C)N=C(N)N=C(N)Nc1ccc(Cl)cc1,remaining parasite growth % (stronger effect = lower value),[5],-0.519%
same,"activity, percent of control",[6],0.237%
CCCCCCCCCCCCCCCCCCc1ccc(C(=O)/C=C\C(=O)O)cc1,Potency,[3],inactive
Cc1ccc(-c2nn(CC(C)(C)C)c3ncnc(N)c23)cc1,Potency,[3],inactive
Cc1cc(Cn2cnc3c2C[C@@H](C(=O)O)N(C(=O)C(c2ccccc2)c2ccccc2)C3)ccc1N(C)C,Potency,[3],inactive
same,Potency,[7],inactive
N[C@H](C(=O)O)[C@@H]1[C@@H](C(=O)O)C1(F)F,Potency,[3],inactive
same,Potency,[7],inactive
O=C(c1ccc(F)cc1)C1CCN(CCCCc2ccccc2)CC1,Potency,[3],inactive
same,Potency,[1],inactive
same,Potency,[7],inactive
O=c1c(O)cc(C2Oc3cc(O)cc(O)c3CC2O)cc2c(C3Oc4cc(O)cc(O)c4CC3O)cc(O)c(O)c12 (stereo not drawn),Potency,[1],15.8 µM (active)
same,Potency,[2],inactive
same,outcome,[8],inactive
same,outcome,[9],inactive
same,Potency,[7],35.5 µM (active)
C=C1c2c(Cl)ccc(O)c2C(O)=C2C(=O)[C@]3(O)C(O)=C(C(N)=O)C(=O)[C@@H](N(C)C)[C@@H]3[C@@H](O)C12 (stereo partly drawn),Potency,[10],inactive
O=C(Nc1ccccc1C(=O)OCc1cc(=O)n2c3c(sc2n1)CCCC3)c1ccc(F)cc1,Potency,[11],inactive
same,"activity change, negative = inhibition",[12],-5.61% [at 12.7 µM] (inactive)
same,outcome,[13],inactive
O=C(O)c1ccccc1-c1c2cc(I)c(=O)c(I)c-2oc2c(I)c(O)c(I)cc12,Potency,[11],inactive
same,"activity change, negative = inhibition",[12],12.6% [at 12.7 µM] (inactive)
same,"activity change, negative = inhibition",[13],212% [at 30.8 µM] (inactive)
O=C(O)c1c(Br)c(Br)c(Br)c(Br)c1C1c2ccc(O)cc2Oc2cc(O)ccc21,"activity change, negative = inhibition",[14],-6.8% [at 2.29 µM] (inactive)
same,"activity change, positive = activation",[2],-36% [at 11.4 µM] (inactive)
Cc1ccc(Nc2nnc(-c3ccc(C)c(S(=O)(=O)NCc4nc5ccccc5[nH]4)c3)c3ccccc23)cc1,Potency,[15],6.01 µM (active)
same,Potency,[16],5.35 µM (active)
O=C(Nc1ccc(C(=O)Nc2ccc(C(=O)Nc3ccc(S(=O)(=O)O)c4cc(S(=O)(=O)O)cc(S(=O)(=O)O)c34)cc2)cc1)Nc1ccc(C(=O)Nc2ccc(C(=O)Nc3ccc(S(=O)(=O)O)c4cc(S(=O)(=O)O)cc(S(=O)(=O)O)c34)cc2)cc1,Potency,[14],31.6 µM (active)
same,Potency,[7],39.8 µM (active)
same,Potency,[10],inactive
O=C1c2ccc(O)c(O)c2C(=O)c2c(O)ccc(O)c21,outcome,[8],inactive
same,outcome,[9],inactive
same,Potency,[7],79.4 µM (active)
same,Potency,[15],21.3 µM (active)
same,Potency,[16],19 µM (active)
O=C(OC1Cc2c(O)cc(O)cc2OC1c1cc(O)c(O)c(O)c1-c1c(C2Oc3cc(O)cc(O)c3CC2OC(=O)c2cc(O)c(O)c(O)c2)cc(O)c(O)c1O)c1cc(O)c(O)c(O)c1 (stereo not drawn),Potency,[1],inactive
same,outcome,[8],inactive
same,outcome,[9],inactive
same,Potency,[7],50.1 µM (active)
O=C(O)c1nc2cc(Cl)c(Cl)cc2[nH]c1=O,Potency,[1],inactive
same,outcome,[8],inactive
same,outcome,[9],inactive
same,Potency,[7],inactive
COc1cc(/C=C/C(=O)O)ccc1O,Potency,[1],inactive
same,outcome,[8],inactive
same,outcome,[9],inactive
same,Potency,[7],inactive
C/C=C/C[C@@H](C)[C@@H](O)[C@H]1C(=O)N[C@@H](CC)C(=O)N(C)CC(=O)N(C)[C@@H](CC(C)C)C(=O)N[C@@H](C(C)C)C(=O)N(C)[C@@H](CC(C)C)C(=O)N[C@@H](C)C(=O)N[C@H](C)C(=O)N(C)[C@@H](CC(C)C)C(=O)N(C)[C@@H](CC(C)C)C(=O)N(C)[C@H](C(C)C)C(=O)N1C,Potency,[17],inactive
same,Potency,[18],inactive
same,Potency,[19],inactive
same,Potency,[20],inactive
O=C(CCCCCCC(=O)Nc1ccc(C2OC(CSc3nc(-c4ccccc4)c(-c4ccccc4)o3)CC(c3ccc(CO)cc3)O2)cc1)NO (stereo not drawn),Potency,[17],39.8 µM (active)
same,outcome,[4],inactive
same,Potency,[18],inactive
same,Potency,[19],inactive
same,Potency,[20],inactive
